Data on nine compounds can be found in PubChem BioAssay (NCI).

Some test systems named below: HCT-15 colon; HT29 colon; SNB-75 CNS; SNB-19 CNS; PC-3 prostate; SK-MEL-5 melanoma; UACC-62 melanoma; LOX IMVI melanoma; SK-MEL-28 melanoma; SK-MEL-2 melanoma; EKVX NSCLC; SN12C renal; UO-31 renal; TK-10 renal; ACHN renal; CAKI-1 renal; A498 renal; CCRF-CEM leukemia; MOLT-4 leukemia; U251 CNS.
Experiment in all cases: NCI-60 one-dose screen, 48 h (100 = growth as untreated, 0 = no growth, -100 = all killed)
Conditions in all cases: 10 µM

About 83,000 compounds went through this panel and 20% of them were active in at least one assay; those are over-represented in the sample as a whole.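 Testing used 96-well plates and a 48-hour single-concentration exposure. Example: -40 means 40% of the starting cells died.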 A number with no mark means an inactive call. Calls of active or inactive are those of the source. How the source made its calls: active means growth percent below 10; inactive means the rest.

Regarding `CN1CCO/C1=C(/NC(=O)c1ccc(Cl)cc1)[P+](c1ccccc1)(c1ccccc1)c1ccccc1`, the growth in the test on HCT-15 colon was 107%; in the test on HT29 colon, 57.7%; in the test with SNB-75 CNS, 91.6%; with SNB-19 CNS, 76.5%; in the test on PC-3 prostate, 68.2%; with SK-MEL-5 melanoma it was 70.3%. Further, the growth in the test with UACC-62 melanoma was 48.5%; with LOX IMVI melanoma, 39.8%; in the test with SK-MEL-28 melanoma, 75.5%; in the test with SK-MEL-2 melanoma it was 90.9%; with EKVX NSCLC, 81.2%; in the test with SN12C renal it was 92.4%. Moreover, the growth in the test with UO-31 renal is 86.7%; in the test on TK-10 renal it was 99.6%; with ACHN renal it was 110%; with CAKI-1 renal it was 103%; in the test on A498 renal, 125%; with CCRF-CEM leukemia it was 77.9%. Also, the growth with MOLT-4 leukemia was 87.9%.
On to `O=C(Cn1cc(CSc2nnc3oc4ccccc4n23)nn1)Nc1ccc(Br)cc1`, for which the growth was 82.5% with HCT-15 colon; -24.5% (active) in the test on SNB-75 CNS; 24.7% in the test on SNB-19 CNS; 54.3% with U251 CNS; 80% with PC-3 prostate; 92.4% in the test with SK-MEL-5 melanoma. In addition, the growth in the test with UACC-62 melanoma was 49.8%; in the test with LOX IMVI melanoma, 54.9%; in the test on SK-MEL-28 melanoma, 89.7%; in the test with SK-MEL-2 melanoma, 71.5%; in the test on EKVX NSCLC, 78.5%; in the test with SN12C renal it was 61.5%. Moreover, the growth in the test on UO-31 renal was 74.2%; with TK-10 renal, 85.8%; with ACHN renal, 75.2%; in the test on CAKI-1 renal, 71.2%; in the test on A498 renal, 119%; in the test with CCRF-CEM leukemia, 97.9%.
In the case of `O=C(NO)c1ccc(CNC(=O)[C@H]2Cc3c([nH]c4ccccc34)[C@H](c3ccc(Cl)cc3)N2)cc1`, the growth is 30.5% with HCT-15 colon; 21.5% in the test on HT29 colon; 39.6% in the test with SNB-75 CNS; 15.5% with SNB-19 CNS; 21.4% in the test with PC-3 prostate; -70.8% (active) in the test with SK-MEL-5 melanoma. Moreover, the growth with UACC-62 melanoma is -49.8% (active); in the test on LOX IMVI melanoma, -88.4% (active); with SK-MEL-28 melanoma it was 1.81% (active); with SK-MEL-2 melanoma, -21.5% (active); in the test on SN12C renal, 15.1%; in the test with UO-31 renal, 21.8%. Further, the growth in the test with TK-10 renal is 4.19% (active); with ACHN renal it was 28.6%; in the test on CAKI-1 renal, 29%; in the test with A498 renal, -6.62% (active); in the test with CCRF-CEM leukemia, 17.4%; in the test on MOLT-4 leukemia it was 5.97% (active).
Consider `COc1ccc(-c2nc(S(=O)(=O)c3ccc(C)cc3)c(S(=O)(=O)CC(=O)N(C)Cc3ccccc3)o2)cc1`, for which the growth in the test with HCT-15 colon was -39.6% (active); in the test with SNB-75 CNS, 78.7%; with SNB-19 CNS it was 72.1%; with U251 CNS it was 23.6%; in the test with PC-3 prostate, 63.7%; with SK-MEL-5 melanoma, 78.4%. Besides, the growth is 46.7% with UACC-62 melanoma; -91.1% (active) with LOX IMVI melanoma; 64.8% with SK-MEL-28 melanoma; 51.1% in the test with SK-MEL-2 melanoma; 84.6% with EKVX NSCLC; 47.4% with SN12C renal. For the same compound, the growth in the test with UO-31 renal is 34.8%; in the test on TK-10 renal, 56%; in the test with ACHN renal, 6.56% (active); in the test on CAKI-1 renal, 42.9%; with A498 renal it was 132%; in the test with CCRF-CEM leukemia, -35.9% (active).
On to `CC1(c2ccccc2)NC(=O)N(CC(=O)Nc2ccc(C(=O)/C=C/c3ccccc3)cc2)C1=O` (centres undefined), for which the growth is 2.92% (active) in the test on HCT-15 colon; -23% (active) in the test on HT29 colon; 72.1% in the test on SNB-75 CNS; 66.1% in the test with SNB-19 CNS; 31.6% in the test with PC-3 prostate; 20.4% in the test on SK-MEL-5 melanoma. In addition, the growth in the test with UACC-62 melanoma is 36.5%; in the test with LOX IMVI melanoma, -72% (active); in the test with SK-MEL-28 melanoma, 62.3%; in the test with SK-MEL-2 melanoma, 75.3%; in the test with EKVX NSCLC, 58.2%; with SN12C renal, 68.7%. The growth is 52.9% in the test with UO-31 renal; 92.1% with TK-10 renal; 60.3% in the test with ACHN renal; 61.9% in the test on CAKI-1 renal; 104% in the test on A498 renal; 35.7% in the test with CCRF-CEM leukemia. Also, the growth in the test with MOLT-4 leukemia was 22.9%.
For `Cn1cc(-c2cc(N)n3nc(-c4c[nH]c5ccc(Br)cc45)cc3n2)c2cccnc21`, the growth in the test on HCT-15 colon was -77% (active); in the test on HT29 colon, -81.7% (active); with SNB-75 CNS, -73.1% (active); in the test with SNB-19 CNS, -83.5% (active); with PC-3 prostate it was -45.9% (active); in the test on SK-MEL-5 melanoma it was -98.3% (active). Besides, the growth in the test with UACC-62 melanoma was -93.9% (active); in the test with LOX IMVI melanoma, -95.6% (active); in the test with SK-MEL-28 melanoma it was -95.8% (active); in the test on SK-MEL-2 melanoma it was -56.4% (active); in the test with EKVX NSCLC it was -86.7% (active); in the test with UO-31 renal, -78.8% (active). For the same compound, the growth was -85.9% (active) with TK-10 renal; -98.9% (active) in the test on ACHN renal; -60.7% (active) with CAKI-1 renal; -85.9% (active) in the test with A498 renal; -19.1% (active) with CCRF-CEM leukemia; -23.8% (active) with MOLT-4 leukemia.
Take `CC(=O)Nc1ccc(-c2cn(-c3cccc(C(=O)Nc4ccc(F)c(C(F)(F)F)c4)c3)nn2)cn1`: the growth with HCT-15 colon was 20.7%; in the test on HT29 colon it was 6.65% (active); in the test on SNB-75 CNS, 119%; in the test with SNB-19 CNS, 43.8%; in the test on PC-3 prostate, 43.1%; with SK-MEL-5 melanoma it was 86.1%. Also, the growth is 55.9% in the test on UACC-62 melanoma; 8.57% (active) in the test with LOX IMVI melanoma; 88.9% with SK-MEL-2 melanoma; 79.9% in the test on EKVX NSCLC; 13.4% with SN12C renal; 123% with UO-31 renal. For the same compound, the growth with TK-10 renal is 109%; in the test on ACHN renal, 56.4%; in the test on CAKI-1 renal, 74.1%; in the test on A498 renal, 114%; in the test with CCRF-CEM leukemia, 53.9%; in the test with MOLT-4 leukemia it was 36.9%.
In the case of `O=c1[nH]n(C(=S)N/N=C/c2ccc(F)cc2)c(=O)c2ccccc12`, the growth with HCT-15 colon was 22.9%; with HT29 colon it was 58.1%; in the test with SNB-75 CNS, 97.4%; with SNB-19 CNS it was 47.6%; with PC-3 prostate it was 58.1%; in the test on SK-MEL-5 melanoma, 73.1%. Further, the growth is 44.7% in the test on UACC-62 melanoma; -24.9% (active) in the test on LOX IMVI melanoma; 91.5% in the test with SK-MEL-28 melanoma; 82.7% in the test on SK-MEL-2 melanoma; 88.2% with EKVX NSCLC; 71.2% in the test on SN12C renal. Moreover, the growth in the test with TK-10 renal is 102%; in the test with ACHN renal it was 82.5%; with CAKI-1 renal, 82%; in the test on A498 renal, 105%; with CCRF-CEM leukemia, 12.8%; in the test on MOLT-4 leukemia it was 10.7%.
For `C=C(c1ccc(OC)c(N)c1)c1cc(C)nc2ccccc12`, the growth is 3.55% (active) in the test on HCT-15 colon; -20.8% (active) in the test on HT29 colon; 21.4% in the test with SNB-75 CNS; 10.3% in the test on SNB-19 CNS; 31.2% with PC-3 prostate; 24.1% with UACC-62 melanoma. For the same compound, the growth with LOX IMVI melanoma is 10.3%; in the test on SK-MEL-28 melanoma, 62.4%; in the test with SK-MEL-2 melanoma, -23.7% (active); with EKVX NSCLC, 21.5%; with SN12C renal it was 6.5% (active); in the test with UO-31 renal, 21.4%. The growth with TK-10 renal is 78.1%; in the test on ACHN renal, 24.5%; in the test on CAKI-1 renal, 27.1%; in the test on A498 renal it was 118%; with CCRF-CEM leukemia, 5.19% (active); with MOLT-4 leukemia it was 12.5%.
